Data: ChEMBL document CHEMBL1961873, “Compounds: GSK PKIS; Assays: Nanosyn kinase panel” (2012)

Assays:
[1] = biological target: T1, Serine/threonine-protein kinase Nek9 (Homo sapiens) (UniProt Q8TD19); details: at 1 µM;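 further: each value is a mean percent inhibition of NEK9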
T1 sequence (whole entry): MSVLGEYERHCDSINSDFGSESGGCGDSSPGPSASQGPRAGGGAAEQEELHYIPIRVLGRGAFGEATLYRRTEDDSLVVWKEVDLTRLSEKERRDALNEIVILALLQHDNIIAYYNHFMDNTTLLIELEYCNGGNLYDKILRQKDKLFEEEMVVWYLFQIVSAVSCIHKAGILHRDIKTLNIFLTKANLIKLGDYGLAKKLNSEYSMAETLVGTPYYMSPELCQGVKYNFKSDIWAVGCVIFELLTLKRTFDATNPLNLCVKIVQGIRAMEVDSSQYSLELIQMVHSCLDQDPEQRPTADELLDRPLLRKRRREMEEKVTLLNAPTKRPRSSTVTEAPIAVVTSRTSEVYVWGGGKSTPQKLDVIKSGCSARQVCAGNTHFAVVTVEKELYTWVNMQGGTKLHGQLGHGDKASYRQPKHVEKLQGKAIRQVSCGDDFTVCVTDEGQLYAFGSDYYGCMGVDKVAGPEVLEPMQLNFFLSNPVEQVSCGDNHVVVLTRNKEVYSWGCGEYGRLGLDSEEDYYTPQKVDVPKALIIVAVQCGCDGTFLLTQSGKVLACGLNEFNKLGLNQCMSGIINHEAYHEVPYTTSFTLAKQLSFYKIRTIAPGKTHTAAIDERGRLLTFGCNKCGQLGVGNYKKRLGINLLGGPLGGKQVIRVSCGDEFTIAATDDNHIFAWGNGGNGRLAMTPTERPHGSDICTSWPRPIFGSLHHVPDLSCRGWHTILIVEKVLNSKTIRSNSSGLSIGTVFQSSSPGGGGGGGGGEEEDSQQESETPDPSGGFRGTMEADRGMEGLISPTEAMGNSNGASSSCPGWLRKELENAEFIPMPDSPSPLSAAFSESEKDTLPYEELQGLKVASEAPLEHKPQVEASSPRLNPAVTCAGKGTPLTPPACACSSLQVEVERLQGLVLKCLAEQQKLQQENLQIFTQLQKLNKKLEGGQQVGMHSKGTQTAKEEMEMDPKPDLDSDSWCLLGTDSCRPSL

[2] = biological target: Serine/threonine-protein kinase PLK1 (Homo sapiens) (UniProt P53350); details: at 0.1 µM
[3] = biological target: Serine/threonine-protein kinase PLK1 (Homo sapiens) (UniProt P53350); details: at 1 µM
[4] = biological target: T2, Dual specificity protein kinase TTK (Homo sapiens) (UniProt P33981); details: at 0.1 µM
T2 sequence (whole entry): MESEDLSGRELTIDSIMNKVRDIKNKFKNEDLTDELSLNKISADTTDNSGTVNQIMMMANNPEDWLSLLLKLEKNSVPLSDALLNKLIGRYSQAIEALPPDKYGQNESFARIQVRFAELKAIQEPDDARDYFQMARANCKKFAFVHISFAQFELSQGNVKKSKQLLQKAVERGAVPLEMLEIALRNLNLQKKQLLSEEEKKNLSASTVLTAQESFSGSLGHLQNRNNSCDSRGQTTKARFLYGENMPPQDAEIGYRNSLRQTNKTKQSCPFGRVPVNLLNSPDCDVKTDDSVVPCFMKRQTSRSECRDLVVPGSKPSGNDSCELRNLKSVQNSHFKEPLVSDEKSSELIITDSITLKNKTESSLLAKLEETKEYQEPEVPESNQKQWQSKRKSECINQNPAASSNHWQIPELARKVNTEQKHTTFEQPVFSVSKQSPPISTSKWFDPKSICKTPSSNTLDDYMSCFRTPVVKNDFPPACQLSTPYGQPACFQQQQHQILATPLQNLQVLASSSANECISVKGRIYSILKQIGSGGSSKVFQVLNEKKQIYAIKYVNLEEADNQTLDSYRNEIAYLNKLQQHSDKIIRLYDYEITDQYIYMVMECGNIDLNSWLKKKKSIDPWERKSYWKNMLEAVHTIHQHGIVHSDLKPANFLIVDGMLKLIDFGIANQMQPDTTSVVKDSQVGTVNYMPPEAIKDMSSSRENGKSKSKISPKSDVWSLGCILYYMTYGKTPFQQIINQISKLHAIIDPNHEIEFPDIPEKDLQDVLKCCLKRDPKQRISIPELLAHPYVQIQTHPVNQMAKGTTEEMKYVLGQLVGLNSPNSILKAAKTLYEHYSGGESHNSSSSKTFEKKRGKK

[5] = tested on: T3, Receptor-type tyrosine-protein kinase FLT3 (Homo sapiens), P36888 [D835Y]; details: at 1 µM
T3 sequence (whole entry): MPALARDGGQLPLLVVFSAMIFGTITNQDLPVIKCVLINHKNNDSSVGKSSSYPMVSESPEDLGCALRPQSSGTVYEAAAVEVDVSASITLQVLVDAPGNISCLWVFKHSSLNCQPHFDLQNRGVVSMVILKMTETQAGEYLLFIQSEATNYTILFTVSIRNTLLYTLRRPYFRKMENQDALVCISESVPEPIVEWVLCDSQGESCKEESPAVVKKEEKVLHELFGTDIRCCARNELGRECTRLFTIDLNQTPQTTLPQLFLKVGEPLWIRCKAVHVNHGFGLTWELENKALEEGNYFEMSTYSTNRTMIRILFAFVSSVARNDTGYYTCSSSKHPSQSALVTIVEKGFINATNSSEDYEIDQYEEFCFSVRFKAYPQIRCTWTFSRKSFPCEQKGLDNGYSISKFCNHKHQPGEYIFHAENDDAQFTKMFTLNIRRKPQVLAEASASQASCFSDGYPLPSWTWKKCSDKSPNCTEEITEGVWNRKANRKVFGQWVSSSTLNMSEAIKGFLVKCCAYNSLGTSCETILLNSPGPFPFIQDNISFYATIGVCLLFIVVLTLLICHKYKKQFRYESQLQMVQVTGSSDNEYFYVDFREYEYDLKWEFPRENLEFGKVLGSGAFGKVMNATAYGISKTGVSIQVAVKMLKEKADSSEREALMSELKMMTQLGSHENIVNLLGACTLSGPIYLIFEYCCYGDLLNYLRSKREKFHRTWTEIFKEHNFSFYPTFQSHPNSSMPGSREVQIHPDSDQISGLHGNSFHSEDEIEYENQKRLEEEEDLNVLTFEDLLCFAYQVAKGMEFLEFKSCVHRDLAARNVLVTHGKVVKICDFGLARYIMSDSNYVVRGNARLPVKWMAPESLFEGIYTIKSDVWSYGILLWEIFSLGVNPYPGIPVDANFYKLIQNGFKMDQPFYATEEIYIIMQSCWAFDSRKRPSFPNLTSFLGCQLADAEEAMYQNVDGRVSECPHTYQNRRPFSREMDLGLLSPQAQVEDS

[6] = biological target: Vascular endothelial growth factor receptor 3 (Homo sapiens) (UniProt P35916); details: at 0.1 µM
[7] = biological target: Vascular endothelial growth factor receptor 3 (Homo sapiens) (UniProt P35916); details: at 1 µM
[8] = biological target: Macrophage colony-stimulating factor 1 receptor (Homo sapiens) (UniProt P07333); details: at 0.1 µM
[9] = biological target: Macrophage colony-stimulating factor 1 receptor (Homo sapiens) (UniProt P07333); details: at 1 µM
[10] = biological target: Tyrosine-protein kinase Fyn (Homo sapiens) (UniProt P06241); details: at 0.1 µM
[11] = biological target: Tyrosine-protein kinase Fyn (Homo sapiens) (UniProt P06241); details: at 1 µM
[12] = biological target: Tyrosine-protein kinase HCK (Homo sapiens) (UniProt P08631); details: at 0.1 µM
[13] = biological target: Tyrosine-protein kinase HCK (Homo sapiens) (UniProt P08631); details: at 1 µM
[14] = biological target: Insulin-like growth factor 1 receptor (Homo sapiens) (UniProt P08069); details: at 0.1 µM
[15] = biological target: Insulin-like growth factor 1 receptor (Homo sapiens) (UniProt P08069); details: at 1 µM
[16] = biological target: Insulin receptor (Homo sapiens) (UniProt P06213); details: at 0.1 µM
[17] = biological target: Insulin receptor (Homo sapiens) (UniProt P06213); details: at 1 µM
[18] = biological target: Insulin receptor-related protein (Homo sapiens) (UniProt P14616); details: at 0.1 µM
[19] = biological target: Insulin receptor-related protein (Homo sapiens) (UniProt P14616); details: at 1 µM
[20] = biological target: T4, Tyrosine-protein kinase ITK/TSK (Homo sapiens) (UniProt Q08881); details: at 0.1 µM;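 further: mean percent inhibition of ITK from the GSK PKIS screen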
T4 sequence (whole entry): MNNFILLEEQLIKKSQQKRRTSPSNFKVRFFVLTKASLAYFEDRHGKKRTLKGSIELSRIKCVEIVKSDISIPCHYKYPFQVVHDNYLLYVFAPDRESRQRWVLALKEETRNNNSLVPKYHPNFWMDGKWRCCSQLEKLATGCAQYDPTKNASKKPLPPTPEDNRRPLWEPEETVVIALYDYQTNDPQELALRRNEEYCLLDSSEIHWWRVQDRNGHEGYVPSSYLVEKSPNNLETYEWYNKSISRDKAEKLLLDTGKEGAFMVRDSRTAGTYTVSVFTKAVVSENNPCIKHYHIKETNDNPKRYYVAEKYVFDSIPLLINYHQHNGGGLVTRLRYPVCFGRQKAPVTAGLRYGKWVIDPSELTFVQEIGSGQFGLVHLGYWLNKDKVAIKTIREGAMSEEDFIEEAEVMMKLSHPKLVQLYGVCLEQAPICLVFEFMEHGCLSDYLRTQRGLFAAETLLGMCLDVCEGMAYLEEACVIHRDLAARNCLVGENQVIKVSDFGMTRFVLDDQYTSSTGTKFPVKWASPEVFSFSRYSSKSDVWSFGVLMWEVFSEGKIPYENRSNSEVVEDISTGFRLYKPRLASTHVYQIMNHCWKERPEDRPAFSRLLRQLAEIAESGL

Tyrosine-protein kinase HCK (Homo sapiens), sequence (P08631 2-526 limits assumed): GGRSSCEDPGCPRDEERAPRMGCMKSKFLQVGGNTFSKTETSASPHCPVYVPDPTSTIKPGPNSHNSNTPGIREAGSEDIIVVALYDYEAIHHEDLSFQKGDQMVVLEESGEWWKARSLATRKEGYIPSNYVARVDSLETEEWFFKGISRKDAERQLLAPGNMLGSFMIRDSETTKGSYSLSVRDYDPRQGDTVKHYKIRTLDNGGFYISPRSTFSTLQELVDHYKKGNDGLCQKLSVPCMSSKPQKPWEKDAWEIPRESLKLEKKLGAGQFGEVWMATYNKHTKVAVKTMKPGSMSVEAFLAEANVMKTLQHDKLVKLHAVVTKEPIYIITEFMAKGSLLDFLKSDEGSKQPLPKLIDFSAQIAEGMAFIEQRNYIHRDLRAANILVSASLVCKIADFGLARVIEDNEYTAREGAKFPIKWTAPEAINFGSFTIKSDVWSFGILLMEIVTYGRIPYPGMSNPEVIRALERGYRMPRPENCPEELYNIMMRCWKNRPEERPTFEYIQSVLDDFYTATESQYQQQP
Insulin receptor (Homo sapiens), sequence (P06213 28-758 limits assumed): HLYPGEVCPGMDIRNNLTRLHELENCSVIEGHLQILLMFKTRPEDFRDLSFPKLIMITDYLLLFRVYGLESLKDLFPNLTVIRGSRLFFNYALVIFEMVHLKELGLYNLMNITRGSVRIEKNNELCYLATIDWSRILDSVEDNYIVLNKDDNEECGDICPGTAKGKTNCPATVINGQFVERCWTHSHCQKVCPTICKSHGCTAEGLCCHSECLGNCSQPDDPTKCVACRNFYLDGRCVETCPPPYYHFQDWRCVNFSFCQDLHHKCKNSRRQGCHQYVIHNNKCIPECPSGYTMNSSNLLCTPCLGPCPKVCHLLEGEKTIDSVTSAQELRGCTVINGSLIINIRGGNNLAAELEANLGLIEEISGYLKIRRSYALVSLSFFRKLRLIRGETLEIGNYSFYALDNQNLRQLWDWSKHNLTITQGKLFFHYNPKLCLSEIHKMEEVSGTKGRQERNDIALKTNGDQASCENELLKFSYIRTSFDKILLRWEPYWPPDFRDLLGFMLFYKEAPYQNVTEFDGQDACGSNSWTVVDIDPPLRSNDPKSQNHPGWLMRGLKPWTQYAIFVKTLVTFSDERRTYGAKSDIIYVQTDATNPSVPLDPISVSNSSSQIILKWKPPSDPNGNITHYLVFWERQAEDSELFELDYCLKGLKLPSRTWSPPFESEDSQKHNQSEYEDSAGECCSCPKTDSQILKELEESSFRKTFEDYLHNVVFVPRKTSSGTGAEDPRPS
Insulin receptor (Homo sapiens), sequence (P06213 763-1382 limits assumed): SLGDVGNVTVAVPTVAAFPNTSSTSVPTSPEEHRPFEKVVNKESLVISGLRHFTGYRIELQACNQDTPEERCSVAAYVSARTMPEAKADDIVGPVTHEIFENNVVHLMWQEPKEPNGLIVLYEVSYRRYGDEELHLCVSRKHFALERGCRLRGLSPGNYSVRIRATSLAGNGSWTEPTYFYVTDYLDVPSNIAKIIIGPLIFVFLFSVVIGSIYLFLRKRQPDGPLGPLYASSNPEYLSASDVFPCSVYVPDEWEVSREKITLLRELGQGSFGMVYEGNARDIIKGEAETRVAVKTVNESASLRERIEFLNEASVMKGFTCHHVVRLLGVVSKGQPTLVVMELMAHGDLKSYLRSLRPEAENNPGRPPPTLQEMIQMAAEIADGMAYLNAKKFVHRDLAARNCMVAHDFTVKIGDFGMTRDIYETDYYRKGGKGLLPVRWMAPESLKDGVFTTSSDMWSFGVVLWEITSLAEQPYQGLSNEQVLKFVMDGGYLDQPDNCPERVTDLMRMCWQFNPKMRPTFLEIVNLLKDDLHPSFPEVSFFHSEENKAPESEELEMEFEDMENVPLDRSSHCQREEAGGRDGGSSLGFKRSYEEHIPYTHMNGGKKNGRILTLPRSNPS
Insulin-like growth factor 1 receptor (Homo sapiens), sequence (P08069 31-736 limits assumed): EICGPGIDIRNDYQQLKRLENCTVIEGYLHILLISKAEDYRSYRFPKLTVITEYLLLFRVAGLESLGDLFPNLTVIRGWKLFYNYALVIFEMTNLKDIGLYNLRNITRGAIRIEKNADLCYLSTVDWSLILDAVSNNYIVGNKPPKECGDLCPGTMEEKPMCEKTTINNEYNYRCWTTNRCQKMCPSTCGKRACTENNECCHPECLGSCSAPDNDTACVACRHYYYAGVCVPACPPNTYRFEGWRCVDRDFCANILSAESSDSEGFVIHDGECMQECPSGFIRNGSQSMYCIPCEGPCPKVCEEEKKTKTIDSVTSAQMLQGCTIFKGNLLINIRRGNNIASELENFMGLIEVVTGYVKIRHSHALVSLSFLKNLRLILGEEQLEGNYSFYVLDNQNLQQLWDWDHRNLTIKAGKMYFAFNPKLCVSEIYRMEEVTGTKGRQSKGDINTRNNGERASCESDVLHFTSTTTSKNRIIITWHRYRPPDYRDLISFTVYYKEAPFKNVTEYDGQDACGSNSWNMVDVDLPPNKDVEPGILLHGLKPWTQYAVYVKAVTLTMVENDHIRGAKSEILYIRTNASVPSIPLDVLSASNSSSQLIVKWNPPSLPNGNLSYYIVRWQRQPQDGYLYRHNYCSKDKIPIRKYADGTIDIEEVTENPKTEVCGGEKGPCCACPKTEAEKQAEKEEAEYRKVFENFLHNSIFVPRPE
Insulin-like growth factor 1 receptor (Homo sapiens), sequence (P08069 741-1367 limits assumed): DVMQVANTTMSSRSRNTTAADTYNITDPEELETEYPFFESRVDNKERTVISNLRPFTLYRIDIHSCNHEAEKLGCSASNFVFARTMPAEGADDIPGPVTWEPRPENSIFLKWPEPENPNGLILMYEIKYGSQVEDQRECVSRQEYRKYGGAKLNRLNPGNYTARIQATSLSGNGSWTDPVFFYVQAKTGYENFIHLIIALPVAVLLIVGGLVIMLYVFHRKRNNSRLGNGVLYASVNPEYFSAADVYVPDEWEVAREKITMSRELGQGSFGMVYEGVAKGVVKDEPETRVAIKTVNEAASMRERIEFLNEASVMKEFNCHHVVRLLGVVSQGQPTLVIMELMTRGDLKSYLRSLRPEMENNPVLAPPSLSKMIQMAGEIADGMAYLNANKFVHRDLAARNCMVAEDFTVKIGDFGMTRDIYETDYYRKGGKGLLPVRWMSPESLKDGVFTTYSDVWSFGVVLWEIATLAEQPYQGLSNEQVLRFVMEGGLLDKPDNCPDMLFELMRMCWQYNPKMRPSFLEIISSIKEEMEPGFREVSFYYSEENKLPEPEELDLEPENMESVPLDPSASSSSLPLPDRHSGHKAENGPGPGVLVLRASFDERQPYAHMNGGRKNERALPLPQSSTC
Tyrosine-protein kinase Fyn (Homo sapiens), sequence (P06241 2-537 limits assumed): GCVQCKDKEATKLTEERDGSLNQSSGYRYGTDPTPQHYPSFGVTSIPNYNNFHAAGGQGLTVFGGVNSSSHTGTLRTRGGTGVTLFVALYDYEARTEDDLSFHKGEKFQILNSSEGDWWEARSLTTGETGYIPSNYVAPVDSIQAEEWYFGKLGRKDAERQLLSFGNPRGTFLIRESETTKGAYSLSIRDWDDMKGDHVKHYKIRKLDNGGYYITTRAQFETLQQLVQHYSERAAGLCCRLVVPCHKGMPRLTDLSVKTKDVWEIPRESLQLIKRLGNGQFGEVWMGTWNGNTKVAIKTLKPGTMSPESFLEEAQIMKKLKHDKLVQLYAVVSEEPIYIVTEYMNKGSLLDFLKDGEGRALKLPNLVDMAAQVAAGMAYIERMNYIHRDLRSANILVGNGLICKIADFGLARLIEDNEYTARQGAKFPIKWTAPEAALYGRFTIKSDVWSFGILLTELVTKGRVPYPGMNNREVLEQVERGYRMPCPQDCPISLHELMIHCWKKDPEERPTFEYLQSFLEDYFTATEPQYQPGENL
Insulin receptor-related protein (Homo sapiens), sequence (P14616 27-742 limits assumed): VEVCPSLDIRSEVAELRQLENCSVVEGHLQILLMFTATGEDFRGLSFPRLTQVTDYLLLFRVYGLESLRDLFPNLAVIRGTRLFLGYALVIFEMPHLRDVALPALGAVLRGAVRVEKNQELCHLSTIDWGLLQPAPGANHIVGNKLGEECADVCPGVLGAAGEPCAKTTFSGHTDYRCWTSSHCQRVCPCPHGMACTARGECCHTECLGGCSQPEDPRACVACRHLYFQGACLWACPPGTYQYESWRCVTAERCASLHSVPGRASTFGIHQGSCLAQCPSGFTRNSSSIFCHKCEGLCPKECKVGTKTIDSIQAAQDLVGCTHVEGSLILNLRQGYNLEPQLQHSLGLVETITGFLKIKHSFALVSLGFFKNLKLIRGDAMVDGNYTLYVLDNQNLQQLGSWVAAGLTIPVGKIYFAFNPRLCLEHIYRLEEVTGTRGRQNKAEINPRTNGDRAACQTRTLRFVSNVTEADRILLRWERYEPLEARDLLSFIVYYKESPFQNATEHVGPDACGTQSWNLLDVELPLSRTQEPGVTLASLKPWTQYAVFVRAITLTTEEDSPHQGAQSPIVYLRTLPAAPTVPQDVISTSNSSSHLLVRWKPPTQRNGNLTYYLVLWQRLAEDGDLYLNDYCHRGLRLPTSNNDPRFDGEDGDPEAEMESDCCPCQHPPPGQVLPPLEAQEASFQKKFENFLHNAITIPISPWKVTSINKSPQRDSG
Insulin receptor-related protein (Homo sapiens), sequence (P14616 747-1297 limits assumed): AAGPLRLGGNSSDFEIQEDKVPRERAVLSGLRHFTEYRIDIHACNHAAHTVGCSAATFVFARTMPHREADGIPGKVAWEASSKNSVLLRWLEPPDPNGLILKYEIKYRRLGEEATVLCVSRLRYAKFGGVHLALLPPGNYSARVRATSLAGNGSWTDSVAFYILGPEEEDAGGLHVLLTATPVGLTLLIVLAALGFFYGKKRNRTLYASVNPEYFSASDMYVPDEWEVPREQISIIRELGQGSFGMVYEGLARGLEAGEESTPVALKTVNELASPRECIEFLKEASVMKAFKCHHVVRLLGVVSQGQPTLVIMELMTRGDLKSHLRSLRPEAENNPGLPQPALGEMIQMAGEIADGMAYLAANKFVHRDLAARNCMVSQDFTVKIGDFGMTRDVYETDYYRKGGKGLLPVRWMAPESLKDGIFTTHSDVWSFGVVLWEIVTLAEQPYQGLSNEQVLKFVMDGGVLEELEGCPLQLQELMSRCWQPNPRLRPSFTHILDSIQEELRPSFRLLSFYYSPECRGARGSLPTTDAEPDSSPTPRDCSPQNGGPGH

Compound | inhibition [1] [%] | inhibition [2] [%] | inhibition [3] [%] | inhibition [4] [%] | inhibition [5] [%] | inhibition [6] [%] | inhibition [7] [%] | inhibition [8] [%] | inhibition [9] [%] | inhibition [10] [%] | inhibition [11] [%] | inhibition [12] [%] | inhibition [13] [%] | inhibition [14] [%] | inhibition [15] [%] | inhibition [16] [%] | inhibition [17] [%] | inhibition [18] [%] | inhibition [19] [%] | inhibition [20] [%]
COc1ccc2ncn(-c3cc(O[C@H](C)c4ccccc4C(F)(F)F)c(C(N)=O)s3)c2c1 | 83.6 | 97 | 99.2 | 0.16 | 2.3 | 1.9 | 15 | -0.05 | 5.84 | 0.53 | 5 | 0.81 | 2.14 | -0.28 | -0.09 | 0.11 | 1.34 | -2.16 | -0.27 | 0.33
Fc1ccc(Nc2nccc(-c3c(-c4ccc(C(F)(F)F)cc4)nn4ncccc34)n2)cc1F | 1.67 | 2.18 | 2.92 | 7.64 | -2.39 | 0.19 | -1.91 | 2.64 | 6.66 | 0.1 | 2.19 | 4.54 | 7.92 | 1.9 | 4.26 | 4.61 | 3.27 | 3.45 | 2.2 | 1.45
CNC(=O)c1sc(-n2cnc3cc(OC)c(OC)cc32)cc1OCc1ccccc1C(F)(F)F | 9.14 | 4.65 | 17.8 | 4.81 | -2.47 | 3.76 | 6.76 | -2.22 | 7.07 | 2.51 | 18.9 | 5.55 | 14 | -3.71 | 1.09 | -4.16 | -0.01 | 2.15 | 2.12 | 0.38
CCN1CCC(C(=O)Nc2n[nH]c3nnc(-c4cccc(F)c4F)cc23)CC1 | 3.91 | -0.35 | -0.89 | -0.14 | 1.33 | 1.09 | 0.68 | -1.42 | 7.94 | 1.4 | 0.66 | 0.33 | 0.65 | -0.72 | -1.06 | -0.08 | 1.38 | -1.17 | -1.67 | 0.47
